# ALOX15 inhib: 15-hLO (ALOX15) enzyme inhibition; purified 15hLO-1, xylenol orange hydroperoxide absorbance; Potency, µM (doses to about 57.1 µM), inactives show at the top dose activity change, negative = inhibition, usual class: inhibitors; 74,000 compounds, 1.4% hits; AID 887; note: % is set by controls: 0 for no effect and ±100 for the full control effect; nearly all actives have a fitted effect of over 55% in size
#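 Inhibition is scored from a chromogenic endpoint. After 15 min enzyme-compound contact, arachidonic acid (50 uM final) reacts 6 min with 40 nM 15hLO-1 at room temperature, then Fe-XO reagent is added for 30 min and absorbance ratio recorded.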
# Casp7 inh: caspase-7 (human) inhibition, allosteric or competitive. AID 889. P55210. 75,000 compounds, 0.02% hits. recombinant caspase-7, Ac-DEVD-AFC fluorescence rate. Potency, µM (doses to about 57.5 µM), without a hit: top-dose activity change, negative = inhibition, usual class: inhibitors; active = well fitted inhibition curve with a large enough effect in the main read-out, with a control signal flat, not every such curve was filed as active; inconclusive = small, poorly fitted or top-dose-only effect, or a change in a side signal; note: % of control where 0% means no effect
# Target sequence (P55210 24-198 limits assumed): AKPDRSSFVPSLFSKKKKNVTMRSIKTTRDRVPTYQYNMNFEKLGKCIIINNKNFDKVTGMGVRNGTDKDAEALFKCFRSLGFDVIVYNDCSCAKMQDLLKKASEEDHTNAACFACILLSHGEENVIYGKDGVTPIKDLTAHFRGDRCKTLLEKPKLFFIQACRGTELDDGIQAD
# Target sequence (P55210 207-303 limits assumed): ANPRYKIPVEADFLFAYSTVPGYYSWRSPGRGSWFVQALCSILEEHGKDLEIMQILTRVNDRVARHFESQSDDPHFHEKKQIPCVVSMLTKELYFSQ
# Caspase-1 inhib: blocks human caspase-1 allosterically or competitively. P29466. Caspase-1 enzyme, Ac-WEHD-AFC fluorogenic rate. Potency, µM (highest dose often 57.5 µM), for the others: at the highest dose activity change, negative = inhibition, most hits filed as inhibitors. 75,000 compounds, 0.03% hits;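 note: plate controls were vehicle for no effect and no substrate for full effect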
# Target sequence (P29466 120-297 limits assumed): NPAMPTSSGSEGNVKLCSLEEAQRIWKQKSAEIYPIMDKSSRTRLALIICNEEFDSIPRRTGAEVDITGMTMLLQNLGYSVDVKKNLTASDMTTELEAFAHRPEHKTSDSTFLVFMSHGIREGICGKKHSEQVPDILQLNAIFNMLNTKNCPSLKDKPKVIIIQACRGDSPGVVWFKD
# Target sequence (P29466 317-404 limits assumed): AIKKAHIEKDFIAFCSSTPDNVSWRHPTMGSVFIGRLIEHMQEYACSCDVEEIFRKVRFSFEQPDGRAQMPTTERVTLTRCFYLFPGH
# ERK AVP inh: vasopressin-driven ERK pathway inhibition; Potency, µM (series often up to 57.5 µM), inactives show at the top dose activity, negative = inhibition, actives largely listed as inhibitors; 72,000 compounds, 0.99% hits; AID 995; HEK293-V1b, vasopressin-stimulated pERK AlphaScreen; note: % is set by controls: 0 for no effect and ±100 for the full control effect; nearly all actives have a fitted effect of over 55% in size
#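 V1b-HEK293 cells; cpd 30 min 37C; 25 nM vasopressin 5 min; lyse 10 min; AlphaScreen beads 5 hr RT. Normalized to DMSO basal and 25 nM vasopressin; AC50 by Hill fit.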
# Tau fil binding: tau filament binding | P10636 | recombinant tau filaments, thioflavin S fluorescence, 15 h; filaments grown with octadecylsulfate alongside compound | Potency, µM (titrated, usually from 57.1 µM), for the others: top-dose activity change, negative = inhibition | 71,000 compounds, 2% hits | AID 596;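 note: % is set by controls: 0 for no effect and ±100 for the full control effect; actives lower thioflavin S fluorescence by blocking filaments or displacing dye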
#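 Read-out: ThS fluorescence, 450 nm excitation/510 nm emission; lower signal marks blocked filament formation or displaced dye. Tau at 1 uM with 30 uM ODS, 10 uM ThS, 5 mM DTT, 100 mM NaCl, 10 mM HEPES pH 7.4; 15 h, 37 C.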
# Starred values were filed as active, the others as inactive; ? = inconclusive; / = no result shown; [ ] = dose if it differs, or a comment. An excerpt weighted towards active compounds, which were near 3.9% of everything screened. Unless noted, calls come from the whole dose curve; as a rule, active = well fitted curve in the direction sought with a large enough effect; inconclusive = small, poorly fitted or top-dose-only effect, or another doubt; inactive = no such curve, though single readings can be large; an effect the other way counts as inactive or inconclusive. Potency is the fitted concentration of half-maximal effect.
SMILES,ALOX15 inhib,Casp7 inh,Caspase-1 inhib,ERK AVP inh,Tau fil binding
CCOC(=O)c1ccc(Nc2cc(C)nc(-c3ccccc3O)n2)cc1,?,-11.2%,-7.9%,/,/
COc1cc(Cl)ccc1NC(=O)COc1ccccc1C(=O)N1CCN(c2ccc(O)cc2)CC1,25.1µM*,-5.6%,-3.2%,-8.3%,-26.8%
Cc1ccc2nc(NC(=O)C3CCN(S(=O)(=O)c4cccs4)CC3)sc2c1,-12.7%,-13.1%,-9.7%,25.1µM*,8.0%
O=C(Nc1ccc(N2CCN(C(=O)c3ccccc3)CC2)cc1)c1cc2ccccc2o1,?,-0.4%,-1.5%,1µM*,380.6%
C=C(C)CSC1=C(C#N)C(c2ccccc2Cl)CC(=O)N1 (configuration not stated),15.8µM*,1.2%,0.2%,20µM*,-6.0%
CC1(C)[C@@H](CC(=O)O)CCC[C@@H]1CC(=O)O,4.3%[11.4 µM],1.0%[11.5 µM],-0.1%[11.5 µM],8.8%[11.5 µM],2.9%[11.4 µM]
Cc1ccc(C2C3=C(CCCC3=O)Nc3[nH]c(=S)[nH]c(=O)c32)cc1 (configuration not stated),20µM*,-1.0%,-3.9%,17.3%,5.5%
CCCc1cc(C(N)=O)c(NC(=O)C2CCCO2)s1 (configuration not stated),25.1µM*,-7.9%,-6.4%,-29.6%,25.2%
Oc1ccccc1-c1cc(C(F)(F)C(F)F)nc(-c2ccccc2)n1,-18.9%,0.2%,0.7%,0.7%,5.6%
c1ccc(Nc2ncnc3c2oc2ccccc23)cc1,-21.9%,0.8%,-2.7%,-19.3%,24.0%
COC(=O)c1ccccc1NC(=O)c1ccc2c(c1)C(=O)N(Cc1ccco1)C2=O,-0.7%,-0.2%,0.9%,-6.9%,61.1%
O=c1c(-c2cc(F)cc(F)c2)nc2cnc(N3CCNCC3)nc2n1CCc1ccccc1,-9.2%,?,/,-3.9%,18.6%
Nc1ncnc2c([C@@H]3O[C@@H](CO)[C@H](O)[C@@H]3O)nsc12,-3.6%[11.4 µM],0.6%[11.5 µM],-1.8%[11.5 µM],18.2%[11.5 µM],8.3%[11.4 µM]
COc1cccc(-c2cncnc2Nc2ccccc2)c1,-12.3%,-5.1%,0.3%,?,-0.6%
COc1ccc(CNc2ncnc3ccc(-c4ccccc4C#N)cc23)c(OC)c1,-9.3%,-5.3%,-11.0%,-13.7%,398.3%
COc1ccc(Cc2nnc3n2N=C(c2cc4ccccc4o2)CS3)cc1OC,-25.6%,-2.8%,0.6%,-0.9%,31.6µM*
CCOC(=O)c1c(C)nc2sccn12,4.5%,0.6%,-1.4%,?,-3.4%
CC(C)C1NC2(C(=O)c3ccccc3C2=O)C2C(=O)N(c3ccc(F)cc3)C(=O)C12 (configuration not stated),-16.2%,-11.1%,-9.5%,/,/
CCOC(=O)CSc1n[nH]c(-c2ccco2)n1,11.1%,0.2%,-2.1%,-4.9%,-1.2%
CC(C)=CCC/C(C)=C/CO/N=C1/C[C@@H](O)[C@@H](O)[C@@H]2[C@@H]3C(=O)N(C4CCCCC4)C(=O)[C@H]3CC[C@@H]12,-3.3%[11.4 µM],-0.2%[11.5 µM],-0.2%[11.5 µM],16.4%[11.5 µM],/
Cn1c(-c2ccccc2)cc2c3no[n+]([O-])c3ccc21,-3.5%,-4.6%,-3.5%,-33.2%,10µM*
COCC(=O)O[C@]1(CCN(C)CCCc2nc3ccccc3[nH]2)CCc2cc(F)ccc2[C@@H]1C(C)C,?,0.1%,0.6%,20µM*,74.9%
CCOC(=O)c1c(C)nc2c3ccccc3ccn12,15.8µM*,-0.5%,0.7%,?,53.6%
N#Cc1cc(-c2ccccc2)nn1-c1ccccc1,15.8µM*,-1.5%,-2.0%,33.7%,122.0%
c1ccc(N2CCN(c3ncnc4c3oc3ccccc34)CC2)cc1,6.8%,-9.8%,-8.2%,31.6µM*,119.3%
SMILES,ALOX15 inhib,Casp7 inh,Caspase-1 inhib,ERK AVP inh,Tau fil binding
Cc1cccc(CNc2cc(-c3cccnc3)ncn2)c1,-8.9%,3.0%,-0.5%,-11.0%,3.7%
O=c1c(-c2cccs2)nc2cnc(Oc3cccc(Cl)c3)nc2n1C1CC1,-16.3%,?,/,6.1%,168.4%
CCOc1cc(N2CCOCC2)c(OCC)cc1NC(=O)c1nc2nc(C)cc(C)n2n1,10.9%,0.6%,2.6%,-8.7%,25.1µM*
CN(c1ccccc1)S(=O)(=O)c1ccc(C(=O)OCC(=O)NCc2ccco2)cc1,4.8%,-3.2%,1.7%,10.2%,-0.5%
O=c1c2ccccc2sn1-c1cc(S(=O)(=O)N2CCOCC2)ccc1N1CCOCC1,15.8µM*,-2.1%,-0.2%,?,0.8%
O=C1c2cccc([N+](=O)[O-])c2C(=O)N1c1ncn[nH]1,12.5%[11.4 µM],0.4%[11.5 µM],-1.0%[11.5 µM],-9.5%[11.5 µM],6.1%[11.4 µM]
Nc1nc(Nc2ccccc2)nc2c1ncn2[C@@H]1O[C@@H](CO)[C@H](O)[C@@H]1O,6.3%,2.2%,1.5%,1.6%,-8.0%
CCNc1ncc2nc(-c3ccc(Cl)cc3)c(=O)n(Cc3ccc(F)cc3)c2n1,?,?,/,-3.0%,-9.8%
O=C(O)C[C@H](Cc1ccccc1)C(=O)O,1.0%[11.4 µM],0.7%[11.5 µM],-4.5%[11.5 µM],9.6%[11.5 µM],-5.8%[11.4 µM]
N#Cc1nc(N2CCCC2)nc(N2CCCC2)n1,-1.2%,-0.9%,-0.4%,?,41.3%
COc1ccc(N2CCn3c2nc2c3c(=O)n(CCCc3ccccc3)c(=O)n2C)c(OC)c1,-9.5%,-0.8%,-2.6%,12.6µM*,-9.4%
O=C1c2ccccc2C(Nc2ccc3c(c2)OCO3)N1Cc1ccco1 (configuration not stated),?,-4.8%,-2.0%,25.1µM*,12.6µM*
COc1ccc(CNc2ccnc(-c3ccccc3Cl)n2)c(OC)c1,5.0%,-3.0%,-3.7%,-20.0%,-3.9%
Oc1c(C(O)(c2ccccc2)c2ccc3ccccc3c2O)ccc2ccccc12,-28.1%[11.4 µM],-2.6%[11.5 µM],-0.2%[11.5 µM],-6.7%[11.5 µM],1.26µM*
COC(=O)c1ccccc1NS(=O)(=O)c1ccc2c3c(cccc13)C(=O)N2,-12.4%,?,/,-24.9%,15.8µM*
CS(=O)(=O)Nc1ccc(Nc2c3ccccc3nc3ccccc23)cc1,1.0%[11.4 µM],?,/,-5.6%[11.5 µM],1.58µM*
Cc1cccc2cc(C#N)c(N3CCN(C)CC3)nc12,10.8%,-8.9%,-11.2%,3.6%,17.3%
S=C(Nc1ccccn1)c1ccccn1,-17.1%,2.2%,-0.6%,-17.6%,25.1µM*
N=c1c(C(=O)NCc2ccc(F)cc2)cc2c(=O)n3ccccc3nc2n1CC1CCCO1 (configuration not stated),-13.6%,?,/,-10.4%,3.16µM*
N=C(c1ccc2ccccc2c1)c1ccccc1Cc1ccccc1,6.2%[11.4 µM],-3.9%[11.5 µM],0.1%[11.5 µM],-10.8%[11.5 µM],-4.2%[11.4 µM]
O=C(O)CCCc1ccc2ccccc2c1,4.8%[11.4 µM],-0.2%[11.5 µM],8.1%[11.5 µM],-14.6%[11.5 µM],-1.5%[11.4 µM]

# High-throughput results from PubChem.
